Results filed as inconclusive are left out. The source made the active and inactive calls. Unless noted, calls come from the whole dose curve; as a rule, active = well fitted curve in the direction sought with a large enough effect in the repeat runs; inconclusive = weak or mixed curves; inactive = no such curve, though single readings can be large; an effect the other way counts as inactive or inconclusive.
Legend:
[1] = qHTS assay to test for compound auto fluorescence at 535 nm (green) in HEK293 cells (AID 720680)
[2] = qHTS assay to test for compound auto fluorescence at 460 nm (blue) in HEK293 cell free culture (AID 720681)
Procedure, shortened: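 Test compounds were pinned into cell-free culture medium (DMEM with 10% FBS) and fluorescence was read directly at Ex/Em 405/460 nm. Signals were expressed as fluorescence equivalents of triamterene, with DMSO vehicle as control.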

[3] = qHTS assay to test for compound auto fluorescence at 535 nm (green) in HEK293 cell free culture (AID 720682)
Procedure, shortened: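 Green-channel intensity (Ex/Em 485/535 nm) was recorded from compound-treated wells containing only DMEM with 10% FBS. Fluorescein provided the equivalency standard.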

[4] = qHTS assay to test for compound auto fluorescence at 590 nm (red) in HEK293 cell free culture (AID 720683)
Procedure, shortened: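 Tox21 10K library compounds were pinned into cell-free DMEM with 10% FBS and fluorescence was read at excitation 540 nm. Activity is expressed as Rose Bengal sodium equivalency.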

[5] = qHTS assay to test for compound auto fluorescence at 460 nm (blue) in HepG2 cell free culture (AID 720685)
Procedure, shortened: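 Compound (23 nL) or DMSO pinned into cell-free MEM with 10% FBS; blue fluorescence read at 405/460 nm excitation/emission, expressed as auto-fluorescence equivalency to triamterene.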

[6] = qHTS assay to test for compound auto fluorescence at 535 nm (green) in HepG2 cell free culture (AID 720686)
[7] = qHTS assay to test for compound auto fluorescence at 460 nm (blue) in HepG2 cells (AID 720687)
Procedure, shortened: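 Cells (2,000/well in MEM with 10% FBS) attached overnight at 37 C, then were exposed to compound or DMSO for 1 hr at 37 C, 5% CO2. Fluorescence read at Ex/Em 405/460 nm, expressed as triamterene-equivalent signal.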

[8] = target: Glucocorticoid receptor (Homo sapiens) (UniProt P04150); test: qHTS assay to identify small molecule agonists of the glucocorticoid receptor (GR) signaling pathway (AID 720691; active = well fitted activation curve with a large enough effect in the signal ratio in the repeat runs, not every such curve was filed as active; the % refers to the signal ratio)
Sequence of Glucocorticoid receptor (Homo sapiens) (P04150 whole entry, looked up): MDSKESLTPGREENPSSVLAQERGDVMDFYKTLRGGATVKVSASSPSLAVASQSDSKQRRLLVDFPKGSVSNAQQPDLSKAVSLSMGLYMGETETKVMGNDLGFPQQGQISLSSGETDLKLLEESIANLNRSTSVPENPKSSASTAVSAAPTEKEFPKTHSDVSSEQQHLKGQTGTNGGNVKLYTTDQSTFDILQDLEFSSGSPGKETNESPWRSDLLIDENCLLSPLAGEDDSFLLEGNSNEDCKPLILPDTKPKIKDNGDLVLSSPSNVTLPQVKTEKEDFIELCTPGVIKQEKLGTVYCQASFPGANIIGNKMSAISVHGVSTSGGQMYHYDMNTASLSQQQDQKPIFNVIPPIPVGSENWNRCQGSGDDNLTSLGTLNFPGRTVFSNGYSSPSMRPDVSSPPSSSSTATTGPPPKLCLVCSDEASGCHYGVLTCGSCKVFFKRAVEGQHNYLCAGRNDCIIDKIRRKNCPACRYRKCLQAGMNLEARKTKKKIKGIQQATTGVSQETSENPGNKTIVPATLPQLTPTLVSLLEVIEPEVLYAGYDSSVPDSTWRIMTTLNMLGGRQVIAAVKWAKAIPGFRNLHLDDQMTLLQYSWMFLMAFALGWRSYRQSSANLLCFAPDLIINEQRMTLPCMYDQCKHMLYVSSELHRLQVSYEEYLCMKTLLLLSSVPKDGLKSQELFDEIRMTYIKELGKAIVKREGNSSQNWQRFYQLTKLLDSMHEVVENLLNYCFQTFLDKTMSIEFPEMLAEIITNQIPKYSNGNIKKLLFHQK
Procedure, shortened: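 Agonist mode in a HeLa line carrying a GRE-controlled beta-lactamase reporter. Compounds act for 18 h at 37 C before a 2 h room-temperature FRET substrate step and fluorescence reading.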

[9] = qHTS assay to identify small molecule antagonists of the glucocorticoid receptor (GR) signaling pathway - cell viability counter screen (AID 720693); note: nearly all actives have a fitted effect of over 55% in size
[10] = qHTS assay for identifying genotoxic compounds that show differential cytotoxicity against isogenic chicken DT40 cell lines with known DNA damage response pathways - wild type cell line (AID 743012); note: nearly all actives have a fitted effect of over 60% in size
Procedure, shortened: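 Cells (DT40 wild type, 300/well) are treated with DMSO-dissolved compounds after a ~0.5 h pre-incubation and kept 40 h at 37 C/5% CO2. Viability is then measured by CellTiter-Glo luminescence following 30 min at room temperature.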

[11] = qHTS assay for identifying genotoxic compounds that show differential cytotoxicity against isogenic chicken DT40 cell lines with known DNA damage response pathways - Rev3 mutant cell line (AID 743014); note: nearly all actives have a fitted effect of over 55% in size
[12] = qHTS assay to identify small molecule antagonists of the androgen receptor (AR) signaling pathway - cell viability counter screen (AID 743033; note: nearly all actives have a fitted effect of over 45% in size)
[13] = qHTS assay to identify small molecule antagonists of the androgen receptor (AR) signaling pathway using the MDA cell line - cell viability counter screen (AID 743041; note: nearly all actives have a fitted effect of over 45% in size)
Procedure, shortened: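 Viability counter screen run alongside the AR antagonist reporter: cells seeded 5 h before compound, R1881 added, 16 h incubation at 37C without CO2, fluorescent CellTiter-Fluor signal quantified.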

[14] = qHTS assay for identifying genotoxic compounds that show differential cytotoxicity against isogenic chicken DT40 cell lines with known DNA damage response pathways - Rad54/Ku70 mutant cell line (AID 743015); note: nearly all actives have a fitted effect of over 60% in size
[15] = qHTS assay to identify small molecule antagonists of the thyroid receptor (TR) signaling pathway - cell viability counter screen (AID 743064); note: nearly all actives have a fitted effect of over 50% in size
Procedure, shortened: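 In rat pituitary GH3.TRE-Luc reporter cells co-exposed to compound and 1 nM T3 for 23.5 h, cytotoxicity was assessed with CellTiter-Fluor in the same wells, read by fluorescence.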

[16] = target: Androgen receptor (Homo sapiens) (UniProt P10275); test: qHTS assay to identify small molecule antagonists of the androgen receptor (AR) signaling pathway (AID 743035; active = well fitted inhibition curve with a large enough effect in the signal ratio in the repeat runs, not every such curve was filed as active; the % refers to the signal ratio)
Sequence of Androgen receptor (Homo sapiens) (P10275 whole entry, looked up): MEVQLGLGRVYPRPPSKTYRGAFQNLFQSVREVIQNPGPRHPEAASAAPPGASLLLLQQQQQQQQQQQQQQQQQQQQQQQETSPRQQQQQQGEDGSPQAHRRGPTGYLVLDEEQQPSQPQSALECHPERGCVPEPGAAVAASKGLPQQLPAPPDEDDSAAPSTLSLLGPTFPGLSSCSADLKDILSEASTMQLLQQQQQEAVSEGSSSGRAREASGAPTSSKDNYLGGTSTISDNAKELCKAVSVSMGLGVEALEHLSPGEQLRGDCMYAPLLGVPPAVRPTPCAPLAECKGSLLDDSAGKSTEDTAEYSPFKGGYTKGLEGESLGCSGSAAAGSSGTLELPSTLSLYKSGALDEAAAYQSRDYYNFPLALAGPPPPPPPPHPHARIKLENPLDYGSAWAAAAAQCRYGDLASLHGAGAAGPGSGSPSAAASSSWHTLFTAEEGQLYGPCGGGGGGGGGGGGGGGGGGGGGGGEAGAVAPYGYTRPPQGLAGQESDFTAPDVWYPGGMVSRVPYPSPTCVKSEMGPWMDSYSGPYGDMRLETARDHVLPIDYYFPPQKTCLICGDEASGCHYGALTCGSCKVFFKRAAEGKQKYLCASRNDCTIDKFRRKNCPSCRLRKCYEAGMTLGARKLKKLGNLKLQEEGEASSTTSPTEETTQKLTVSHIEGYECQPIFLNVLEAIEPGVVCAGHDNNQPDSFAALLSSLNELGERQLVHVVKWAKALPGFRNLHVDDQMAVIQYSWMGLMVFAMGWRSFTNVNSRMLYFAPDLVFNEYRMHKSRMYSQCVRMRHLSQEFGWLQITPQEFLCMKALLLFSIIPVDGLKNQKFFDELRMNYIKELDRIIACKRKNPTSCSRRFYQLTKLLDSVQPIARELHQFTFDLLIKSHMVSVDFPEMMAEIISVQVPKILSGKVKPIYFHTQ
Procedure, shortened: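 Antagonism is scored as loss of R1881-driven beta-lactamase reporter expression in HEK293 cells carrying the reporter under a UAS element, after 16 h co-treatment at 37C and a 2 h room-temperature FRET substrate read.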

[17] = target: Androgen receptor (Homo sapiens) (UniProt P10275); test: qHTS assay to identify small molecule agonists of the androgen receptor (AR) signaling pathway using the MDA cell line (AID 743040; note: nearly all actives have a fitted effect of over 20% in size)
Procedure, shortened: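 Luminescence from ONE-Glo, read after 30 min at room temperature, reflects MMTV-driven luciferase in MDA-kb2 cells (AR- and GR-responsive). Treatment lasted 16 h at 37C, 0% CO2.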

[18] = target: Androgen receptor (Homo sapiens) (UniProt P10275); test: qHTS assay to identify small molecule antagonists of the androgen receptor (AR) signaling pathway using the MDA cell line (AID 743042; note: nearly all actives have a fitted effect of over 55% in size)
Procedure, shortened: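 MDA-kb2 cells (human breast carcinoma, stably carrying an MMTV-luciferase reporter responsive to AR and GR) were plated at 3,000 cells/well and preincubated 5 hr at 37C, then given compound plus R1881 agonist for 16 h. ONE-Glo luminescence was read.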

[19] = target: Glucocorticoid receptor (Homo sapiens) (UniProt P04150); test: qHTS assay to identify small molecule antagonists of the glucocorticoid receptor (GR) signaling pathway (AID 720692; active = well fitted inhibition curve with a large enough effect in the signal ratio in the repeat runs, not every such curve was filed as active; the % refers to the signal ratio)
Procedure, shortened: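 Cells plated, rested 4 h at 37 C/5% CO2; compounds in DMSO pin-transferred; dexamethasone added to 5 nM final; 18 h at 37 C; B/G FRET substrate added, 2 h room temperature; fluorescence measured.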

[20] = qHTS assay to test for compound auto fluorescence at 590 nm (red) in HepG2 cell free culture (AID 720684)
Procedure, shortened: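 Measured in medium alone (MEM containing 10% FBS) following pintool addition of compound; emission at 590 nm with 540 nm excitation, referenced to Rose Bengal sodium.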

Measured: Potency

CCCCCCCCCCCCCCCC/C=C/C1CC(=O)OC1=O (stereo not drawn)
inactive: [1] | [2] | [3] | [4] | [5] | [6] | [7] | [8] | [9] | [10] | [11] | [12] | [13]

CC(C)(O)c1ccc(C(C)(C)O)cc1
inactive: [1] | [2] | [3] | [4] | [5] | [6] | [8] | [9] | [10] | [11] | [14] | [12] | [13]

C=CC(=O)CC
inactive: [1] | [2] | [3] | [4] | [5] | [7] | [10] | [11] | [14] | [12] | [13] | [15]

Cc1cc(C)c(C)c(C)c1
inactive: [1] | [2] | [3] | [4] | [5] | [6] | [9] | [10] | [11] | [14] | [12] | [15]

CCNC(=O)C(C)OC(=O)Nc1ccccc1 (stereo not drawn)
inactive: [1] | [2] | [3] | [4] | [5] | [7] | [8] | [11] | [12]

COc1cc(OC)cc(OC)c1
inactive: [1] | [2] | [3] | [4] | [5] | [6] | [9] | [10] | [11] | [14] | [12] | [16] | [17] | [13] | [18] | [15]

CC(C)=CCC/C(C)=C\C#N
inactive: [1] | [2] | [3] | [4] | [5] | [6] | [7] | [8] | [9] | [10] | [11] | [14] | [13]

CCCCS
inactive: [1] | [2] | [3] | [4] | [5] | [6] | [7] | [8] | [19] | [9] | [10] | [11] | [14] | [13] | [15]

CN(C)CCc1c[nH]c2ccc(CS(=O)(=O)N3CCCC3)cc12
inactive: [1] | [2] | [3] | [4] | [5] | [6] | [7] | [10] | [11] | [14] | [12] | [13] | [15]

C=CCN(CC=C)CC=C
inactive: [1] | [2] | [4] | [20] | [5] | [6] | [7] | [8] | [19] | [9] | [11] | [14] | [13] | [15]

Clc1cc(Cl)c(Cl)c(Cl)c1Cl
inactive: [1] | [2] | [3] | [4] | [5] | [6] | [7] | [8] | [19] | [9] | [10] | [11] | [14] | [15]

C[C@@H](CN1CC(=O)NC(=O)C1)N1CC(=O)NC(=O)C1
inactive: [1] | [2] | [3] | [4] | [5] | [10] | [11] | [12] | [16] | [17] | [13] | [18] | [15]

CC(C)(C)OC=O
inactive: [1] | [2] | [3] | [4] | [5] | [6] | [7] | [8] | [19] | [9] | [10] | [11] | [14] | [12] | [13] | [15]
